# Source: PubChem
# Sampled rows, rich in hits. Any-hit rate of the full collection: about 2.3%.
# Mcl-1 Bim block – disrupts Bim peptide binding to human Mcl-1. AID 1009. actives 0.1% (n = 190,000). Q07820. Bead-based flow cytometry, Bim peptide-Mcl-1 binding. inhibition, % at 10 µM; in the data active = inhibition above about 40%;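 note: 0% = no compound tracer wells and 100% = peptide blocker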
# Target sequence (Q07820 whole entry, looked up): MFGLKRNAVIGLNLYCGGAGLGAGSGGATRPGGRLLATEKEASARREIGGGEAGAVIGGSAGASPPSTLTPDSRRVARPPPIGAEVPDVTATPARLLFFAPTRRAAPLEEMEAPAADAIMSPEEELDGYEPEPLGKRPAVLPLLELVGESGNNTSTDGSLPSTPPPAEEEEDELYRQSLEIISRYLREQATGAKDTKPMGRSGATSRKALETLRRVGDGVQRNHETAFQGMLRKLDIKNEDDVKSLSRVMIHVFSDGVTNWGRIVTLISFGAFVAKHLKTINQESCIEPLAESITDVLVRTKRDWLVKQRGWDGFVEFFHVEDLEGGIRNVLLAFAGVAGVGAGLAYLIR
# GLD-1 TGE inh – GLD-1-TGE RNA interaction inhibition (C. elegans); Q17339; inhibition, % at 5.96 µM; actives 0.44% (n = 320,000); purified GLD-1 + fluorescein TGE RNA, fluorescence polarization;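 active = percent inhibition above a per-plate cutoff, the plate mean of test compounds plus 3 SD, cut at about 30% in these data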;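 note: 0% = DMSO wells with GLD-1 and probe and 100% = wells lacking GLD-1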
# MCL1 BIM primary – inhibitors of human MCL1 binding to BIM-BH3 peptide; Q07820; GST-MCL1 / FITC-Bim-BH3 fluorescence polarization; inhibition, % at 10.9 µM; actives 0.68% (n = 320,000); AID 2057;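 active = inhibition above the mean inhibition of all tested compounds plus 3 SD, set per campaign, cut at about 40% in these data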;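 note: 0% = DMSO wells and 100% = unlabeled Bim-BH3 peptide control; higher means more loss of mP so more displacement of Bim peptide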
# Mcl1 Bid PPI – Mcl-1/Bid interaction inhibition; AID 1021; actives 0.97% (n = 220,000); Q07820; TR-FRET Mcl-1/Bid-Dy647 peptide binding, 1536-well; inhibition, % at 21.7 µM;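 active = compounds that cut the binding signal by more than half at the single screening dose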;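 note: His-tagged Mcl-1 with europium anti-His antibody binding Bid BH3 peptide; 0% = Mcl-1 plus peptide wells and 100% = peptide-only wells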
# Mcl1 Noxa PPI – Mcl-1/Noxa interaction inhibition | Q07820 | TR-FRET Mcl-1/Noxa peptide binding, 2 h | inhibition, % at 21.7 µM | actives 1.5% (n = 220,000) | AID 1022;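 active = compounds that cut the protein-peptide binding signal by more than 50% relative to plate controls in a single-dose test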;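 note: His-tagged Mcl-1 with rhodamine Noxa BH3 peptide and terbium anti-His antibody; 0% = Mcl-1 plus Noxa peptide wells and 100% = peptide-only wells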
# Bcl-xL primary – blocks human Bcl-xL binding to Bim BH3 peptide; GST-Bcl-xL / FITC-Bim BH3 peptide fluorescence polarization; inhibition, % at 10.9 µM; Q07817; actives 0.7% (n = 320,000); AID 2129;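 active = inhibition above the mean of all tested compounds plus 3 SD, cutoff set per campaign, cut at about 30% in these data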;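 note: 0% = DMSO wells and 100% = unlabeled Bim-BH3 peptide competitor; inhibitors lower millipolarization by displacing the labeled peptide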
# * marks the source's active call; other numbers are inactive results; x = no result shown.
SMILES,Mcl-1 Bim block,GLD-1 TGE inh,MCL1 BIM primary,Mcl1 Bid PPI,Mcl1 Noxa PPI,Bcl-xL primary
CN(C)/C=N/NC(=O)C1Cc2c(ccc3ccccc23)O1 (centres undefined),x,-3,3,x,x,3
CCN1CCCc2cc(CN(CCN3CCOCC3)C(=S)Nc3cccc(Cl)c3)ccc21,-1,-4,12,-53,30,12
Clc1ccc(OCCCNCc2ccccc2)c(Br)c1,-5,-1,-5,70*,21,-4
CCc1cc(C(=O)Cc2cnn(-c3ccccc3)c2)c(O)cc1O,-2,-4,4,5,4,3
O=C(Nc1ccc2c(c1)OCCO2)NC1(C(F)(F)F)Oc2ccccc2O1,-1,7,7,69*,25,7
O=C(NCCN1C(=O)S/C(=C\c2ccc(Cl)c(Cl)c2)C1=O)c1ccc2c(c1)C(=O)N(Cc1ccncc1)C2=O,-4,0,-3,51*,71*,4
COc1ccc(NC(=O)c2cc(S(=O)(=O)N3CCc4ccccc43)cn2C)cc1OC,x,3,3,x,x,6
Cc1cc(C(=O)CCC(=O)NCC2COc3ccccc3O2)c(C)s1 (centres undefined),x,0,-2,x,x,4
CCOC(=O)c1ccc(NC(=O)COc2ccccc2CNC2CCCC2)cc1,1,3,-2,-30,14,4
NC(=O)NC(CC(=O)NCCc1ccc(S(N)(=O)=O)cc1)c1ccc(Cl)cc1 (centres undefined),x,-3,-4,84*,3,-3
CCn1cc(C(=O)NCc2ccco2)c(=O)c2cc(S(=O)(=O)N3CCCCCC3)ccc21,0,3,-3,-13,12,-3
CC(=O)Nc1ccccc1OCC(O)CS(=O)(=O)c1ccc(C(F)(F)F)cn1 (centres undefined),x,3,3,x,x,6
Cc1ccc(CNC(=O)COc2ccc(S(=O)(=O)N3CCCC3)cc2)cc1,x,10,1,x,x,-1
CCOC(=O)c1cc(-c2ccco2)nc2c1c(C)nn2-c1ccccc1,5,-1,9,14,56*,10
NC(=O)c1c(N)sc2c1CCC2,-4,x,x,-16,-1,x
COc1ccc(S(=O)(=O)Nc2cc(Sc3ncn[nH]3)c(O)c3ccccc23)cc1,0,x,x,45,91*,x
COc1ccc(-c2csc3nc(-c4cccnc4)nc(Cl)c23)cc1OC,3,-6,12,8,58*,6
CS(=O)(=O)NN1C(=O)c2ccccc2NC1c1ccccc1 (centres undefined),43*,3,0,-23,-4,7
CCOCCCNC(=O)/C(C#N)=C/c1ccc([N+](=O)[O-])o1,0,46*,34,-8,6,34*
CC1=NN(c2ccc(C)cc2)C(=O)/C1=C\c1ccc(Br)s1,92*,2,-1,-28,-3,2
Cc1ccc2c(c1)[C@H]1[C@H](CO2)[C@H](c2ccccc2)[C@]2(C)C(=O)N(Cc3ccc(F)cc3)CC(=O)N12,x,52*,x,x,x,x
CC(=O)N=c1c(C#N)cc2c(=O)n3cccc(C)c3nc2n1CCCOC(C)C,x,0,23,-11,-4,16
Cc1cccc(CSC2=NCCN2S(=O)(=O)c2ccc(F)cc2)c1,x,4,-5,x,x,-1
COc1ccc(/C=C2\C(=O)N(c3c(Cl)cc(Cl)cc3Cl)N=C2NC(=O)c2cccc([N+](=O)[O-])c2)cc1,0,5,6,24,106*,9
O=[N+]([O-])c1ccc(Cl)c2cccnc12,-2,1,-2,-8,-6,0
SMILES,Mcl-1 Bim block,GLD-1 TGE inh,MCL1 BIM primary,Mcl1 Bid PPI,Mcl1 Noxa PPI,Bcl-xL primary
C=CCOc1ccc(/C=C2\SC(=S)N(C(C(=O)O)c3ccccc3)C2=O)cc1 (centres undefined),x,x,x,25,72*,x
Cc1ccnc2nc(C(=O)OCC(=O)c3ccc(NC(=O)CC(C)C)cc3)nn12,x,-5,x,x,x,x
O=C(O)c1ccc(N2C(=O)CCCC2=O)cc1,x,-1,1,-28,59*,-1
COc1cccc(NC(=O)CNC(=O)N2CC(=O)Nc3ccccc32)c1,x,1,8,x,x,44*
COc1cc(N)c(Cl)cc1C(=O)OCC(=O)NC(=O)NCc1ccco1,x,-6,x,x,x,x
Cc1ccc2nc(/C(C#N)=C/c3ccc(-c4cccc([N+](=O)[O-])c4)o3)[nH]c2c1,0,-34,-123,36,80*,-65
